Data from PubChem BioAssay (NCATS).
Inconclusive results are not listed. Calls of active or inactive are those of the source. Unless noted, calls follow the shape of the dose curve; as a rule, active = well fitted curve in the direction sought with a large enough effect; inconclusive = small, poorly fitted or top-dose-only effect, or another doubt; inactive = no such curve, though single readings can be large; an effect the other way counts as inactive or inconclusive.

Assays:
[1] = AP1 Signaling Pathway (AID 357; active = well fitted curve in either direction with a large enough effect, not every such curve was filed as active;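 also: ME-180 reporter cells stimulated with EGF at its EC50 level; % is scaled to controls: 0 for no effect and ±100 for the full control effect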); settings: ME-180 AP-1-bla reporter, EGF-induced, beta-lactamase ratio, 5 h; at 7.69 µM (top of the series) unless noted
Summary of the method: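 Cells are seeded overnight, exposed to compound titrations and an EC50 level of EGF for 5 hours at 37 °C, then loaded with CCF4 dye for 2.5 hours. Beta-lactamase activity under the AP-1 element is read as a blue/green ratio.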

[2] = target: Cytochrome P450 1A2 (Homo sapiens) (UniProt P05177); test: p450-cyp1a2 (AID 410; calls by dose curve; also: potency is read from the fitted curve at half-maximal effect)
Chain of Cytochrome P450 1A2 (Homo sapiens) (P05177 whole entry, looked up): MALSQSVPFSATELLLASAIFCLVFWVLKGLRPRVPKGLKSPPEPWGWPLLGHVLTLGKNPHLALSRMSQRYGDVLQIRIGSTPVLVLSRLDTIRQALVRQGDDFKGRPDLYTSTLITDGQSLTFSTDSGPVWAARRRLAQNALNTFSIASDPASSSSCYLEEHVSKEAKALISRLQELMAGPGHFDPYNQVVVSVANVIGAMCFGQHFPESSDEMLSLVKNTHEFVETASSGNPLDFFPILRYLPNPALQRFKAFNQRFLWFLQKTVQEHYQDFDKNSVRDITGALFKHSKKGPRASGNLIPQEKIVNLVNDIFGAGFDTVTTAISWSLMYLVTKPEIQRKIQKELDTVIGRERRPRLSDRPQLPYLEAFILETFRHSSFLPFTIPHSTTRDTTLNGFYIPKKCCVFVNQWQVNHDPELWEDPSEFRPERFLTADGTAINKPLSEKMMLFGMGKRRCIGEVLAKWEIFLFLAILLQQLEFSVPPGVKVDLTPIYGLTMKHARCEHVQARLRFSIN
Summary of the method: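 20nM CYP1A2, 100uM Luciferin-ME (=Km), 100mM KPO4; cpd 10 min RT; +NADPH regen, 60 min RT; stop/detect 20 min; luminescence. Normalized to furafylline 57 uM = full inhibition.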

[3] = NFAT Signaling Pathway (AID 444; active = well fitted curve in either direction with a large enough effect, not every such curve was filed as active;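 also: carbachol stimulus at about its EC50 of 1 µM final; % is scaled to controls: 0 for no effect and ±100 for the full control effect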); settings: Jurkat NFAT-bla M1, carbachol, beta-lactamase ratio, 5 h; at 7.69 µM (top of the series) unless noted
Summary of the method: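 Jurkat cells carrying an NFAT-driven β-lactamase reporter and co-transfected muscarinic M1 receptor were treated with compound plus carbachol (1 uM final, an EC50 level) for 5 h at 37 °C. CCF4 loading followed for 1 h at RT; 460/530 nm ratio gave %activity.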

[4] = Stat Signaling Pathway (AID 446; active = well fitted curve in either direction with a large enough effect, not every such curve was filed as active;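 also: ME-180 cervical cancer cells given 40 pM IL-6 alongside compound; SIE-controlled beta-lactamase reporter measured as 460/530 nm FRET emission ratio; % is scaled to controls: 0 for no effect and ±100 for the full control effect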); settings: ME-180 (cervical carcinoma) SIE beta-lactamase reporter, IL-6 stimulated, 5 h; at 7.69 µM (top of the series) unless noted
Summary of the method: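 Overnight-plated ME-180 cells bearing a STAT Inducible Element beta-lactamase reporter; 5 h co-exposure to compound and 40 pM IL-6; values normalized to 300 pM IL-6 and 125 nM JAK inhibitor controls.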

[5] = target: Glucocorticoid receptor (Homo sapiens) (UniProt P04150); test: GR-GFP Redistribution (AID 450;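 active = compounds whose dose series gives a full or clear partial fitted curve of increased nuclear translocation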; also: potency is read from the fitted curve at half-maximal effect); settings: U2OS GR-GFP nuclear translocation, laser cytometry, 2 h
Chain of Glucocorticoid receptor (Homo sapiens) (P04150 whole entry, looked up, the tested form may be a part): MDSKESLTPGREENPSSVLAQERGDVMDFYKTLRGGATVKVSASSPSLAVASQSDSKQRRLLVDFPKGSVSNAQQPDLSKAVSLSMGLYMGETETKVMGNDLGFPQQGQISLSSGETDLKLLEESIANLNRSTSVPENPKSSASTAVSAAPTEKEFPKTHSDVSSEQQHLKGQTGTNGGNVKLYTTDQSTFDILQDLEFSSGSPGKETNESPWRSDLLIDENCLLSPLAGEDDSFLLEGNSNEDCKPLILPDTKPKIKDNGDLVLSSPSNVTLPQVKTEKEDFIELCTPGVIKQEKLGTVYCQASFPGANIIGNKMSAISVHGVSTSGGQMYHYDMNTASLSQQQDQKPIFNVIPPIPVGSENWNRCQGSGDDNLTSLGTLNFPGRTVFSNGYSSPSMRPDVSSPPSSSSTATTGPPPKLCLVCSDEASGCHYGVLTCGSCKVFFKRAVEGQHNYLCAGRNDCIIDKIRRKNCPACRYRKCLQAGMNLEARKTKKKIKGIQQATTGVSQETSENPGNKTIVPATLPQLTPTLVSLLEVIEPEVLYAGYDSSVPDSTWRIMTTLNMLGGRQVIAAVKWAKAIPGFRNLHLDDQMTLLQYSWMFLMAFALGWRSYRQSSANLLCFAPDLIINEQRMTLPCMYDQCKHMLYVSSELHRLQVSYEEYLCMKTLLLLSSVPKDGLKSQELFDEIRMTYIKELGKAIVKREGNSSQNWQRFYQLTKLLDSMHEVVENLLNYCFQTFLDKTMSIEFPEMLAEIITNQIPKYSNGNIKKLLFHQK

[6] = target: Glucocorticoid receptor (Homo sapiens) (UniProt P04150); test: GR-EFC Redistribution (AID 451; calls by dose curve; also: potency is read from the fitted curve at half-maximal effect); settings: CHO-K1 GR-EFC translocation, beta-gal luminescence, 2 h
Summary of the method: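 CHO-K1 cells stably expressing nuclear-localized β-gal enzyme acceptor and GR fused C-terminally to the enzyme donor fragment; ligand-driven nuclear translocation restores β-gal by complementation. Compounds titrated up to 46 uM final, 2 h at 37 °C; luminescence read.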

[7] = target: Mitogen-activated protein kinase 10 (Mus musculus) (UniProt Q61831); test: JNK3 AlphaScreen Assay (AID 530; active = well fitted curve in either direction with a large enough effect, not every such curve was filed as active;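 also: kinase came from lysate of stimulated human HepG2 cells; signal reports phosphorylation of biotinylated GST-cJun 1-79 at Ser73 with 10 µM ATP; % is scaled to controls: 0 for no effect and ±100 for the full control effect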)
Summary of the method: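 Biotinylated GST-cJun(1-79) served as substrate for JNK3 in HepG2 lysates stimulated with IL-1beta and TNF-alpha. ATP was 10 uM final, pH 7.6. Ser73 phosphorylation was quantified by AlphaScreen (680 nm excitation).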

[8] = target: 3',5'-cyclic-AMP phosphodiesterase 4B (Homo sapiens) (UniProt Q07343); test: qHTS Assay for Inhibitors of PDE-IV (AID 607; active = well fitted activation curve with a large enough effect in the main read-out, with a control signal flat, not every such curve was filed as active; also: % of control where 0% means no effect)
Chain of 3',5'-cyclic-AMP phosphodiesterase 4B (Homo sapiens) (Q07343 whole entry, looked up): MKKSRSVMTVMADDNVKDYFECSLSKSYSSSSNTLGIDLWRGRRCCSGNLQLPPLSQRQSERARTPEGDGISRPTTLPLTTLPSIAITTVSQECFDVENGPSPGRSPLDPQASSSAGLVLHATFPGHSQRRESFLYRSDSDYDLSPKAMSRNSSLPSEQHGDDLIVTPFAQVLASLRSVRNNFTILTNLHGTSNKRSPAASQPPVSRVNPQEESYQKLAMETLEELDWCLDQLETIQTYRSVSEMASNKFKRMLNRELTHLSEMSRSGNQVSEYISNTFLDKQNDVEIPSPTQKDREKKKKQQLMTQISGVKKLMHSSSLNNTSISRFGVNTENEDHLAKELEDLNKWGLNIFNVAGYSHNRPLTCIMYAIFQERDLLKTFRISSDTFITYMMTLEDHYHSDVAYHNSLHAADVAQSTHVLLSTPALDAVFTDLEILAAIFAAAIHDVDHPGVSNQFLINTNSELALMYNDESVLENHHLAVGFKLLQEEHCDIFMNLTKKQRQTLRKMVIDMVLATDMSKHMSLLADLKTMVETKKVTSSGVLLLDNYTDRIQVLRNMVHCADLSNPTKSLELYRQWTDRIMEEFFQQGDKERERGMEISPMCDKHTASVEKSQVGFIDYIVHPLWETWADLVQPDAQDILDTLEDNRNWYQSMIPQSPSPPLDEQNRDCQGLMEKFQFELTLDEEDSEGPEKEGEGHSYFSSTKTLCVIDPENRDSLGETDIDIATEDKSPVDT
Summary of the method: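 Live HEK293 cells with a modified cyclic nucleotide-gated (CNG) channel report intracellular cAMP via membrane-potential dye fluorescence (ex 535/em 590 nm). Endogenous PDE-IV was targeted. Compounds were tested at up to 22.9 uM final; RO 20-1724 100 uM served as control.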

[9] = target: Cytochrome P450 3A4 (Homo sapiens) (UniProt P08684); test: qHTS Assay for Inhibitors and Substrates of Cytochrome P450 3A4 (AID 884); also: potency is read from the fitted curve at half-maximal effect; nearly all actives have a fitted effect of over 50% in size
Chain of Cytochrome P450 3A4 (Homo sapiens) (P08684 whole entry, looked up): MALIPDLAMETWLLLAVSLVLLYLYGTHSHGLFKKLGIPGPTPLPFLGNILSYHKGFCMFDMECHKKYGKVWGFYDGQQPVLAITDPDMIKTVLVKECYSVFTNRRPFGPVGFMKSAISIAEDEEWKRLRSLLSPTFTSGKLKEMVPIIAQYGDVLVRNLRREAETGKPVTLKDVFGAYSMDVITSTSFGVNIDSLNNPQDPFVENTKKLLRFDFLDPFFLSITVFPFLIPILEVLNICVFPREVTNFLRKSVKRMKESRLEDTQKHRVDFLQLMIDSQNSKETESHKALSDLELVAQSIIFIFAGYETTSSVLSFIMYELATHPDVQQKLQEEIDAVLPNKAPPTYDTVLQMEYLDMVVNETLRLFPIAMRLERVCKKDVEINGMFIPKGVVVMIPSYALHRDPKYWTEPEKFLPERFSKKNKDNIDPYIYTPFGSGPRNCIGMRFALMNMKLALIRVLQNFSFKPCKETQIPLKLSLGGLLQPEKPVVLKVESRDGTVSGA
Summary of the method: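 Luminescent readout of luciferin produced by CYP3A4 (20 nM) dealkylation of Luciferin-PPXE, 25 uM (its KM). NADPH-driven reaction ran 60 min at RT after 10 min compound preincubation; data scaled to 57 uM ketoconazole as 100% inhibition.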

[10] = target: Cytochrome P450 3A4 (Homo sapiens) (UniProt P08684); test: qHTS Assay for Activators of Cytochrome P450 3A4 (AID 885); also: nearly all actives have a fitted effect of over 65% in size
Summary of the method: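 Using 20nM recombinant human CYP3A4 in potassium phosphate (200mM), substrate Luciferin-PPXE at 25uM, luminescent luciferin detection followed a 60-min RT NADPH reaction; data scaled to 57 uM ketoconazole.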

[11] = qHTS Assay for Lipid Storage Modulators (AID 1519; calls by dose curve); settings: Drosophila S3 cells, BODIPY lipid droplet/cell ratio, laser cytometry, cells loaded with oleic acid; for activity change, negative = inhibition: at 57.5 µM (top of the series)
Summary of the method: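 Cells seeded at 5,000 per well were treated with compounds over a concentration series and loaded with oleic acid (400 uM, as added). Lipid droplet fluorescence (488 nm excitation, 500-530 nm channel) was read by laser-scanning cytometry and normalized to 20 uM Triacsin C.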

[12] = target: Dual specificity protein kinase CLK4 (Homo sapiens) (UniProt Q9HAZ1); test: qHTS Assay for Inhibitors of CDC-like Kinase 4 (Kinase-Glo Assay) (AID 1770); also: nearly all actives have a fitted effect of over 65% in size; also: potency is read from the fitted curve at half-maximal effect
Chain of Dual specificity protein kinase CLK4 (Homo sapiens) (Q9HAZ1 whole entry, looked up): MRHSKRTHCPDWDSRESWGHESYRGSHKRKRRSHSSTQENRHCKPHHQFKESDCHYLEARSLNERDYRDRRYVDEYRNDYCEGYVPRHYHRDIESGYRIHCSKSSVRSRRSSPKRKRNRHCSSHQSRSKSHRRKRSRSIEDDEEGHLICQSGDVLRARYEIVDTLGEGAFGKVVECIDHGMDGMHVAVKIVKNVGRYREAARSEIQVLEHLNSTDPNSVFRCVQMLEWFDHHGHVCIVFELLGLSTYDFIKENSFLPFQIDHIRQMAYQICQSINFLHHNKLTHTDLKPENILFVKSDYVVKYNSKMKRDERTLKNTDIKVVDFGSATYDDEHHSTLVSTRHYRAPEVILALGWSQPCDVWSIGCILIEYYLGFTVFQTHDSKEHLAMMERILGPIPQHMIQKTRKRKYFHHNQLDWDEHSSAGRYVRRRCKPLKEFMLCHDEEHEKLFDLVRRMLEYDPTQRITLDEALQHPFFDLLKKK
Summary of the method: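 Clk4 25 nM, RS peptide 100 uM, ATP 1 uM, pH 7.5 Tris, 10 mM MgCl2, 2.5 mM DTT; 4.5 h RT; ATP depletion read by Kinase-Glo luminescence.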

[13] = target: Dual specificity protein kinase CLK4 (Homo sapiens) (UniProt Q9HAZ1); test: qHTS Assay for Inhibitors of CDC-like Kinase 4 (ADP-Glo Assay) (AID 1771); also: nearly all actives have a fitted effect of over 70% in size; also: potency is read from the fitted curve at half-maximal effect
Summary of the method: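 25 nM Clk4, 100 uM RS peptide, 1 uM ATP (final); 2 mM MgCl2, 0.5 mM EGTA, 2.5 mM DTT, 0.01% Triton X-100; 1 hr RT. ADP-Glo readout: ATP depletion 45 min, conversion/luciferase 30 min, luminescence.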

[14] = target: Dual specificity protein kinase CLK4 (Homo sapiens) (UniProt Q9HAZ1); test: qHTS Assay for Inhibitors of CDC-like Kinase 4 (ADP-FP Assay) (AID 1795); also: nearly all actives have a fitted effect of over 60% in size; also: potency is read from the fitted curve at half-maximal effect
Summary of the method: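 Kinase activity was followed as ADP output, converted from fluorescence polarization with a calibration curve. Reactions ran one hour at low ATP (1 uM) with RS peptide substrate.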

[15] = Primary qHTS for small molecule stabilizers of the endoplasmic reticulum resident proteome: Secreted ER Calcium Modulated Protein (SERCaMP) assay (AID 1508630); also: % is scaled to controls: 0 for no effect and ±100 for the full control effect
Summary of the method: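 The SH-SY5Y reporter protocol was run at 3 concentrations up to 38.3 uM (primary) or 11 concentrations (follow-up): 16 h compound, 100 nM thapsigargin for 4 h, then extracellular luciferase luminescence.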

[16] = target: Ubiquitin carboxyl-terminal hydrolase 1 (Homo sapiens) (UniProt O94782); test: Inhibitors of USP1/UAF1: Pilot qHTS (AID 504865);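 also: rhodamine fluorescence freed from ubiquitin-rhodamine substrate followed over time; top concentration of the series differs between compounds; % is scaled to controls: 0 for no effect and ±100 for the full control effect; nearly all actives have a fitted effect of over 35% in size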
Chain of Ubiquitin carboxyl-terminal hydrolase 1 (Homo sapiens) (O94782 whole entry, looked up): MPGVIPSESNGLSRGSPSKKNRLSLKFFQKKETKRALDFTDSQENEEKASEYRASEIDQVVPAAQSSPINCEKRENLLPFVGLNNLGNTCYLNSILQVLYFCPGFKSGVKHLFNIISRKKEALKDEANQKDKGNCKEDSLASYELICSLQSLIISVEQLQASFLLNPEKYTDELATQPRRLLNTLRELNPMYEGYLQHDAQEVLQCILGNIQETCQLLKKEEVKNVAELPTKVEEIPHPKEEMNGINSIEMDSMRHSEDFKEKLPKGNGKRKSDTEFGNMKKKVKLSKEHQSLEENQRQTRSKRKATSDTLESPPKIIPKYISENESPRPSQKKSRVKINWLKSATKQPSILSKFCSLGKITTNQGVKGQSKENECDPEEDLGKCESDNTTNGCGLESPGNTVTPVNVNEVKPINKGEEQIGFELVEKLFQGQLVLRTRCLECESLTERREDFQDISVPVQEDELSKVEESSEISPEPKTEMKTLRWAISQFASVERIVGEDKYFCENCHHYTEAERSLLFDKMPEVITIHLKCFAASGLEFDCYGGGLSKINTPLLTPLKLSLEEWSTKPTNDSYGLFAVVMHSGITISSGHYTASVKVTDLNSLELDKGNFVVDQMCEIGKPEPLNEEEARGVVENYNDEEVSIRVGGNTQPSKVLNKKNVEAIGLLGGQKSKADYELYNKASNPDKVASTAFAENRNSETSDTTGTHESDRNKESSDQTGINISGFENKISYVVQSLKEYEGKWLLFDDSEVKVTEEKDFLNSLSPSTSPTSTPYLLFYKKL
Summary of the method: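 Enzyme-free wells gave the negative control, while test wells held 1nM USP1/UAF1 preincubated with compound for 15 min at room temperature. Ub-Rho at 150nM final started the reaction, and fluorescence at 480/540 nm was recorded kinetically.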

[17] = target: Lysosomal acid glucosylceramidase (Homo sapiens) (UniProt P04062); test: Glucocerebrosidase-p2 (AID 348; in the data active = potency below about 10 µM; also: potency is read from the fitted curve at half-maximal effect); settings: purified GBA, blue fluorogenic substrate, 40 min
Chain of Lysosomal acid glucosylceramidase (Homo sapiens) (P04062 whole entry, looked up): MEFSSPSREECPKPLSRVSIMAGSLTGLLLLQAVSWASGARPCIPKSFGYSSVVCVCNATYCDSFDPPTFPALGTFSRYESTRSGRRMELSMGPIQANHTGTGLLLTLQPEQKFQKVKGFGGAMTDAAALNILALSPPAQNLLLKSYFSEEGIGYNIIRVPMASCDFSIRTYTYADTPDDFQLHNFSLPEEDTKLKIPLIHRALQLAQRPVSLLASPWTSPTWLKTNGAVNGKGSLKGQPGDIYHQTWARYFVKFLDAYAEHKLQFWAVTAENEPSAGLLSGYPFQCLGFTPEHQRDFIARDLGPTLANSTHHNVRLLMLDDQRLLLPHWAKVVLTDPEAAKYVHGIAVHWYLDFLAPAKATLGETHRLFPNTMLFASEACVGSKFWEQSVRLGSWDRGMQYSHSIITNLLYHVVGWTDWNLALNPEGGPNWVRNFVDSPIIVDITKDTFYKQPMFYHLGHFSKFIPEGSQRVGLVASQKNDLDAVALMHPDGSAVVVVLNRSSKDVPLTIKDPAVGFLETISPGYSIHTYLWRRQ
Summary of the method: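 Normal human glucocerebrosidase (0.2 nM) with blue fluorogenic substrate (80 uM final) in citrate/phosphate pH 5.9 with 10mM sodium taurocholate, 0.01% tween-20; 40 min RT, NaOH/glycine stop; fluorescence Ex 365/Em 440; AC50 from a titration from 0.6 nM upwards.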

[18] = target: Cytochrome P450 2C19 (Homo sapiens) (UniProt P33261); test: qHTS Assay for Inhibitors and Substrates of Cytochrome P450 2C19 (AID 899); also: potency is read from the fitted curve at half-maximal effect; nearly all actives have a fitted effect of over 60% in size
Chain of Cytochrome P450 2C19 (Homo sapiens) (P33261 whole entry, looked up): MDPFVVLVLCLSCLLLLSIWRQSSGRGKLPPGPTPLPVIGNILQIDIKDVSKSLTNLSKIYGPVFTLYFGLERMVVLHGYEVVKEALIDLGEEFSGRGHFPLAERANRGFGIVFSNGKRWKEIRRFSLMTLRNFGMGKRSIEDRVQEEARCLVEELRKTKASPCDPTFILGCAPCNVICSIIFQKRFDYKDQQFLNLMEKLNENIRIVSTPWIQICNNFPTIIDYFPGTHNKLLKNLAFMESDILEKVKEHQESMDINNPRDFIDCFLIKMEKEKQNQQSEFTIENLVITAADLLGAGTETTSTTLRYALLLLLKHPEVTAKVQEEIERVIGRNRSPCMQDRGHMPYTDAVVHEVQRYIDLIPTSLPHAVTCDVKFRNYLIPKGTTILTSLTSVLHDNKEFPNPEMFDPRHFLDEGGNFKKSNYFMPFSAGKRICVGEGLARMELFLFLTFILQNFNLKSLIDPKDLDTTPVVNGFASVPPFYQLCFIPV
Summary of the method: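 In 50mM KPO4, the reaction held 5nM enzyme and KM-level (10uM) Luciferin-H EGE; it ran 60 min at 37C after NADPH regeneration and a 10 min compound preincubation. Luminescence values were scaled to 57uM ketoconazole as complete inhibition.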

[19] = measured here: cell count channel max response
[20] = measured here: lipid channel max response

| SMILES | activity change, negative = inhibition [1] | Potency [2] | activity change, negative = inhibition [3] | activity, negative = inhibition [4] | Potency [5] | Potency [6] | outcome [7] | Potency [8] | Potency [9] | Potency [10] | activity change, negative = inhibition [11] | max response [11, 19] | max response [11, 20] | Potency [12] | Potency [13] | Potency [14] | Potency [15] | Potency [16] | Potency [17] | Potency [18] |
| --- | --- | --- | --- | --- | --- | --- | --- | --- | --- | --- | --- | --- | --- | --- | --- | --- | --- | --- | --- | --- |
| c1cncc(CNc2ncncc2-c2cccnc2)c1 | 3.11% (inactive) | 5.01 µM (active) | 1.94% (inactive) | 12.2% (inactive) | > 46 µM (inactive) | > 46 µM (inactive) | inactive | inactive | 2 µM (active) | inactive | 2.51% (inactive) | 25.3% | 26.2% | inactive | inactive | inactive | inactive | – | – | – |
| COCCn1c(=O)c(C)nc2cnc(N(C)C)nc21 | 3.65% (inactive) | 3.98 µM (active) | – | -5.78% (inactive) | > 9.22 µM (inactive) | > 46 µM (inactive) | inactive | inactive | – | – | 4.96% (inactive) | 17.2% | 22.8% | inactive | inactive | inactive | inactive | inactive | – | – |
| COCCNc1ncnc2ccc(-c3cccc(NS(C)(=O)=O)c3)cc12 | -19.3% (inactive) | 0.794 µM (active) | – | -4.92% (inactive) | > 46 µM (inactive) | > 46 µM (inactive) | inactive | inactive | – | inactive | 1.59% (inactive) | -7.37% | -7.54% | 12.6 µM (active) | 8.91 µM (active) | 11.2 µM (active) | inactive | inactive | – | – |
| Fc1ccc(Nc2ncncc2-c2ccccc2C(F)(F)F)cc1 | -13.5% (inactive) | 20 µM (active) | – | 23.6% (inactive) | > 46 µM (inactive) | > 46 µM (inactive) | inactive | – | 0.398 µM (active) | inactive | 3.62% (inactive) | 13% | 14.7% | inactive | inactive | – | inactive | inactive | > 11.4 µM (inactive) | 7.94 µM (active) |
| COc1ccccc1CNc1cc(-c2c(C)noc2C)ncn1 | 14.8% (inactive) | 5.01 µM (active) | -3.28% (inactive) | -4.72% (inactive) | > 46 µM (inactive) | > 46 µM (inactive) | inactive | inactive | – | inactive | 10.8% (inactive) | 30% | 41.7% | 15.8 µM (active) | 17.8 µM (active) | – | inactive | inactive | > 11.4 µM (inactive) | – |
| COc1cccc(-c2cc(N(C)Cc3ccco3)ncn2)c1 | 22.2% (inactive) | 0.794 µM (active) | -17.2% (inactive) | -2% (inactive) | > 46 µM (inactive) | > 46 µM (inactive) | inactive | inactive | – | inactive | 8.28% (inactive) | 20.9% | 28.5% | 12.6 µM (active) | 14.1 µM (active) | – | inactive | inactive | > 11.4 µM (inactive) | – |
